Assay results published in PubChem BioAssay.

Assay: circadian clock period modulators, cell-based, LOPAC library, luminescence reporter (AID 2774);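 also: values are relative to mean of DMSO wells on each plate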
Settings: circadian reporter cells, at 7 µM, actives lie on both sides; call rule not given here

Period change, inactive:
CCN1CCC[C@H]1CNC(=O)c1c(OC)ccc(I)c1O 0.025 h, O=C(Nc1cc(C(=O)Nc2ccc(S(=O)(=O)O)cc2S(=O)(=O)O)cc(C(=O)Nc2ccc(S(=O)(=O)O)cc2S(=O)(=O)O)c1)Nc1cc(C(=O)Nc2ccc(S(=O)(=O)O)cc2S(=O)(=O)O)cc(C(=O)Nc2ccc(S(=O)(=O)O)cc2S(=O)(=O)O)c1 -0.05 h, CNC(=O)[C@H]1O[C@@H](n2cnc3c(N)ncnc32)C(O)[C@H]1O (some centres not stated) 0.045 h, CCCCC#Cc1nc(N)c2ncn([C@@H]3O[C@H](C(=O)NCC)[C@@H](O)[C@H]3O)c2n1 -0.015 h, COc1ccccc1NC(=O)Nc1nc(-c2cccnc2)nc2ccccc12 -0.005 h, C[N+](C)(C)CCC(=O)c1cccc2ccccc12 -0.475 h, NC(=S)NCCCC(N)C(=O)O (configuration not stated) -0.05 h, COc1ccc(CCNC[C@@H](O)c2ccc(O)cc2)cc1OC 0.05 h, Cn1cnc2c(NC3CCCC3)ncnc21 0.425 h, NCCNC(=O)Cc1ccc(NC(=O)Cc2ccc(Nc3ncnc4c3ncn4[C@@H]3O[C@H](CO)[C@H](O)C3O)cc2)cc1 (some centres not stated) -0.095 h, COc1cc2nc(N3CC=[N+](C(=O)c4ccco4)CC3)nc(N)c2cc1OC 0.01 h, CN1CCc2c(cc(O)c(O)c2Cl)C(c2cccc(Cl)c2)C1 (configuration not stated) 0.165 h
